Measured values: article PMC4336329 (PLoS ONE, 2015)
The whole screen tested about 310,000 compounds, of which about 14,000 (4.5%) showed an effect of 50% or more. The effect is printed as a negative number. What follows is part of a selection rich in strong results, with near analogues and random picks from the rest.

target: human ether-à-go-go-related gene (hERG) potassium channel (human, UniProt Q12809); experiment: primary screen, population patch clamp on CHO cells stably expressing hERG; higher = less effect of the substance
Sequence (Q12809 whole entry, looked up): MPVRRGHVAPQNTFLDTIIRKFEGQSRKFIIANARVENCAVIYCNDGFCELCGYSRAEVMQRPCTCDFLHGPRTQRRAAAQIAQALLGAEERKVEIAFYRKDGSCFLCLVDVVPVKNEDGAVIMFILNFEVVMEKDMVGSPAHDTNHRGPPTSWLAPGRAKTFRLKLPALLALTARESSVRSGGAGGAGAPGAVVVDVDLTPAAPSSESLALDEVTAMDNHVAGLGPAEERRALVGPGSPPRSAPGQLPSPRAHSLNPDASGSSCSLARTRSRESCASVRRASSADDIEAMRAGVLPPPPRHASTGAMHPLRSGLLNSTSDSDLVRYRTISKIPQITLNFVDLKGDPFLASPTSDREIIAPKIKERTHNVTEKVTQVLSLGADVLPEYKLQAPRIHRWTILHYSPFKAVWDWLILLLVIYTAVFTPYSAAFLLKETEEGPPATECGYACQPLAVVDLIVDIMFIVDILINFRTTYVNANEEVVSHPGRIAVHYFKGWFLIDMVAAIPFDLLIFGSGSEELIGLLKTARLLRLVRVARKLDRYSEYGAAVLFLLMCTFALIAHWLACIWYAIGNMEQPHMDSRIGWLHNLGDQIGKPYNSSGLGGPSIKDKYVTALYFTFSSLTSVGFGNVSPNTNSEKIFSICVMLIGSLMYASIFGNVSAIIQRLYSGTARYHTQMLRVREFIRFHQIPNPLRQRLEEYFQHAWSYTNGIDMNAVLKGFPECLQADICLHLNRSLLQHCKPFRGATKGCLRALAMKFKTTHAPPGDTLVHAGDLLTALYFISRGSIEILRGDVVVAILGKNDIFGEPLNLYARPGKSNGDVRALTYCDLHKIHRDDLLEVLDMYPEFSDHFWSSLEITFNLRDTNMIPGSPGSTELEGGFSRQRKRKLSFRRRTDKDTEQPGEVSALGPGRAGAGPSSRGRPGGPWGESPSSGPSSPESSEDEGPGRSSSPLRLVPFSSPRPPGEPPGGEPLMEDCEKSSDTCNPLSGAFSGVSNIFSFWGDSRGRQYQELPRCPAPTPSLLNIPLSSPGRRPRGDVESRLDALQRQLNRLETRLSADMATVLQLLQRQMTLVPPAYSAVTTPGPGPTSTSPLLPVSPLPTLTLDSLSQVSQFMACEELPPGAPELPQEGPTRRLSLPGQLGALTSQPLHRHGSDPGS
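Also: peak tail current of the secondary pulse compared with the same well before compound.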

SMILES	hERG current change (%, negative = inhibition) at 10uM
COc1cc(/C=C/c2nc3ccccc3c(=O)[nH]2)cc(Br)c1O	30.6%
C=CCn1c(SCC(=O)Nc2c(C)n(C)n(-c3ccccc3)c2=O)nc2ccccc2c1=O	-32.9%
Cc1cc(OC(=O)c2cccc(Cl)c2)c([N+](=O)[O-])c(=O)[nH]1	19.9%
Cc1c(Cl)ccc2c(C(=O)NC(C)c3ccncc3)cc(-c3ccncc3)nc12 (centres unmarked)	-59.3%
O=C(N/N=C/c1cccc([N+](=O)[O-])c1)C1CC(=O)N(c2ccc(Cl)cc2)C1 (centres unmarked)	-82.1%
COc1ccc(C(=O)CSc2nnc(-c3cccs3)n2-c2ccccc2)cc1	4.83%
CCCCCC1CCC(C(=O)N2CCOCC2)CC1 (centres unmarked)	-2.44%
Cc1cc(C)cc(OCC(=O)NNC(=O)c2cc(C)[nH]n2)c1	13.9%
CCOC(=O)C1CCN(S(=O)(=O)c2ccc(CNC(=O)c3ccccc3)s2)CC1	-50.3%
Cc1ccc(C2CC(c3ccc(NS(C)(=O)=O)cc3)=NN2C(=O)c2ccco2)cc1 (centres unmarked)	-78.5%
Cc1ccc(S(=O)(=O)N(CC(O)CN2CCOCC2)c2cc(Cl)ccc2Cl)cc1.Cl (centres unmarked)	-31.9%
CC(CNc1ccc([N+](=O)[O-])cc1)NC(=O)c1ccccc1Br (centres unmarked)	-50.6%
O=C(NCC1CCN(Cc2ccccc2F)CC1)C1CCCN(c2ncnc3c2nc2n3CCCCC2)C1 (centres unmarked)	-8.94%
CC(C)(C)c1ccc(OCC(O)CN2CCN(c3ccccn3)CC2)cc1.Cl (centres unmarked)	-16%
O=C(CN1CCN(C(=O)c2ccccc2F)CC1)Nc1ccc(Br)cc1	-64.6%
Cc1nnc(SCc2ccccc2)n1CC1CCCO1 (centres unmarked)	11.9%
Cc1sc2nc(CSc3ccccc3)nc(N3CCN(C)CC3)c2c1C	-58.5%
CC1=CC(c2ccc(Cl)cc2)n2ncnc2N1 (centres unmarked)	-9.02%
Cc1nn(-c2ccccc2)c(Cl)c1C(=O)NCCCCNC(=O)c1c(C)nn(-c2ccccc2)c1Cl	-2.76%
CCOc1ccc(/C=N/NC2=NCCCCC2)cc1	-69.3%
Cc1ccc(-c2csc3nnc(SCC(=O)Nc4nsc(-c5ccccc5)n4)n23)cc1	-62.9%
O=C(O)c1cccc2c(/C=N/Nc3ccccn3)c[nH]c12	-1.13%
COc1nc2ccccc2nc1N1CCN(c2ccc(F)cc2)CC1	17.5%
CCCN1CCc2c(sc(NC(=O)CCS(=O)(=O)c3ccccc3)c2C(N)=O)C1.Cl	-27.3%
CCOC(=O)CN(C(=O)CSc1nnc(Cc2ccccc2)n1-c1ccc(C)cc1)c1ccccc1	-59.2%
Cc1c(NC(=O)CSc2nnnn2-c2ccc(C(=O)O)cc2)c(=O)n(-c2ccccc2)n1C	20.8%
O=C(Cn1cc[n+](CC(=O)c2ccc(Cl)cc2Cl)c1)c1ccc(Cl)cc1Cl.[Br-]	-61.5%

SMILES	hERG current change (%, negative = inhibition) at 10uM
CN(C)c1ccc(-c2nc3cc(N)ccc3o2)cc1	6.31%
OCCCNc1nc(-c2ccc(Cl)cc2)nnc1-c1ccccc1	-40%
COc1ccc(C(=O)N/C(=C\c2cn(C)c3ccccc23)C(=O)N2CCOCC2)cc1	-10.9%
Cc1c(NC(=O)c2ccco2)cccc1-c1nc2cccnc2s1	-45.8%
O=c1cccc2n1CC1CC2CN(c2ncnc3c2cnn3-c2ccccc2)C1 (centres unmarked)	-30%
COCCNCCCCSc1ccc(Cl)cc1	-50.8%
CCCCCCOC(=O)c1ccc(NC(=O)c2cc(OC)c(OC)c(OC)c2Br)cc1	5.84%
CCSc1ccc2cc(OC)ccc2[n+]1CC.[I-]	10.8%
CCOc1ccc(CCNC(=O)C2CCN(c3nn4c(=O)cc(C)nc4s3)CC2)cc1OCC	-8.23%
Clc1ccc(OCCCn2cncn2)cc1Cl	-12.2%
CC(C)(CNC(=O)c1cc(Cl)c(O)c(Cl)c1)N1CCCCC1	4.69%
COc1ccc(C)cc1NC(=O)CCN1CCN(c2ccccc2F)CC1.Cl	-19.9%
Cc1ccc(S(=O)(=O)NCC(=O)OCC(=O)Nc2cccc(S(=O)(=O)NC3=NCCCCC3)c2)cc1C	-1.1%
O=C(CSc1ncnc2c1cnn2-c1ccc(Cl)cc1)NCc1ccc2c(c1)OCO2	13.7%
CCOC(=O)C1CCCN(C(=O)COc2ccccc2O)C1 (centres unmarked)	-1.94%
CC(NC(=O)Nc1cccc(Cl)c1)C(c1cccs1)N1CCCC1 (centres unmarked)	-22.8%
Cc1ccc2nc(NCC(=O)O)nc(-c3ccccc3)c2c1	4.48%
CCOC(=O)c1csc(NC(=O)c2ccc(S(=O)(=O)N(C)C)cc2)n1	-20.9%
CCOC(=O)c1[nH]c(C)c(C(=O)OCC(=O)N(Cc2ccccc2)C(C)C)c1C	-15.8%
CC(=O)c1ccccc1OCC(O)CN1CCN(c2ccccn2)CC1.Cl (centres unmarked)	-39%
CN1CCN(c2ccc(C(N)=O)cc2N)CC1	6.81%
Cc1ccc2sc(NNC(=O)c3cc(-c4cccs4)nc4ccccc34)nc2c1C	16.3%
COc1cccc(N2CCN(S(=O)(=O)c3ccc4c(c3)CC(C)N4C(=O)C3CC3)CC2)c1 (centres unmarked)	17.8%
CCOc1ccccc1CNS(=O)(=O)c1cc(-c2cc(C)no2)ccc1OC	-18.4%
Nc1c(C(=O)NC2CCCC2)c2nc3ccccc3nc2n1N	25.1%
CCOC(=O)N1CCC(N2Cc3cccc(C(=O)NCc4ccc(OC)cc4)c3C2=O)CC1	-40%
